From PubChem BioAssay AID2391 (Southern Research Specialized Biocontainment Screening …, 2010)
Out of some 310,000 compounds screened, about 410 (0.13%) were called active. Not shown: some 2% with an inconclusive outcome. The rule behind the calls is not given here. A selection follows. Results with a measured potency or affinity are listed apart.

Test: RSV antiviral activity via CPE protection, HEp-2 cells, primary 10 µM value included (AID 2391)
Conditions: RSV-induced CPE inhibition, at 10 µM, active compounds read high

CPE inhibition, inactive:
O=C(COc1cccc2c1CCNC2=O)Nc1cccc(C(F)(F)F)c1 1.19%
C/C(=N/OC(=O)C1CC12CCC2)c1ccc(Br)cc1 (stereo unspecified) 2.98%
CCOC(=O)C1CCN(C(=O)CC(C)S(=O)(=O)c2ccc3c(c2)NC(=O)CO3)CC1 (stereo unspecified) 7%
CCOc1ccc(S(=O)(=O)Nc2ccc(F)cc2)c(C)c1C 6.57%
Cc1cccc(C)c1OCc1cc(C(=O)N2CCN(C3CCCC3)CC2)no1 0.09%
O=C(Oc1ccc(-c2nnco2)cc1)N1CCCCC1 2.35%
CCCNc1c(F)c(F)c2c(C)c3ccccc3nc2c1F -1.87%
OCCNc1c2ccccc2nc2c(F)c(F)c(F)c(F)c12 -1.66%
CCOc1ccc(C2=C/C(=C/c3cccnc3)C(=O)O2)cc1 1.93%
COc1ccc(OC)c(CCNC(=O)CN2C(=O)CCSc3ccccc32)c1 -3.24%
Cc1ccc2nc(-c3cccc(N)c3)[nH]c2c1 2.27%
Cc1ccc2[nH]c(-c3cccc(F)c3)cc(=O)c2c1 -0.29%
Cc1cccc(-c2nc(CS(=O)CC(=O)NCCc3ccccc3)c(C)o2)c1 (stereo unspecified) 0.05%
COCc1[nH]nc2c1C1(C(=O)N(C)c3ccccc31)C(C#N)=C(N)O2 (stereo unspecified) 2.9%
O=C1c2ccccc2C(=O)N1CCc1csc(-c2ccccc2)n1 3.44%
O=C1c2ccccc2C(=O)N1CCc1csc(-c2ccc(F)cc2)n1 2.17%
CCSc1nc(O)cc(=O)n1-c1ccc(OC)cc1 -0.46%
CC(NC(=O)c1nn(C)c(=O)c2ccccc12)c1ccc(F)cc1 (stereo unspecified) 1.39%
O=C(O)CCC(=O)Nc1sc2c(c1C(=O)NCc1ccccc1)CCCC2 1.43%
O=C(Nc1sc2c(c1C(=O)O)CCCCC2)c1ccccc1 2.56%
O=C(/C=C/c1cccs1)Nc1sc2c(c1C(=O)O)CCCC2 16.6%
O=C(/C=C/c1ccco1)Nc1sc2c(c1C(=O)O)CCC2 3.96%
Cn1cnnc1Sc1cc(N2CCN(S(=O)(=O)c3ccccc3)CC2)ccc1[N+](=O)[O-] 2.72%
Cc1ccc(S(=O)(=O)N2CCN(c3ccc([N+](=O)[O-])c(Sc4nncn4C)c3)CC2)cc1 2%
Cc1ccc(C(=O)COC(=O)c2ccncc2)cc1[N+](=O)[O-] 1.18%
CCCCCCCN1C/C=C\C(c2ccc(OC)cc2)N(Cc2ccc(F)cc2)C(=O)[C@H]1Cc1ccccc1 (stereo partly specified) 0.33%
CCN(CC(=O)NCc1ccccn1)S(=O)(=O)c1cc(Cl)ccc1Cl -1.64%
Cc1ccc2[nH]c3c(=O)[nH]ncc3c2c1 -1.42%
CCNC(=O)C1CN(S(=O)(=O)c2ccccc2)CCN1S(=O)(=O)c1ccccc1 (stereo unspecified) -2.71%
CC(C)(C)NC(=O)C1CN(S(=O)(=O)c2ccccc2)CCN1S(=O)(=O)c1ccccc1 (stereo unspecified) 0.62%
CCCCn1c(N)c(N(CC(C)C)C(=O)c2c(CC)noc2C)c(=O)[nH]c1=O -1.37%
Cc1cc(C(=O)OCC(N)=O)c(C)n1-c1ccccc1 -3.46%
C/C(N)=C(/C#N)C(=O)COC(=O)c1ccccc1O 1.5%
C/C(N)=C(/C#N)C(=O)COC(=O)C(c1ccccc1)c1ccccc1 0.91%
CNC(=O)COC(=O)c1cc2c(s1)CCCC2 1.88%
Cc1cc(C(=O)COC(=O)c2ccc[nH]c2=O)c(C)n1-c1ccc(F)cc1 2.01%
C/C(N)=C(/C#N)C(=O)COC(=O)c1ccccc1Oc1ccccc1 2.44%
C/C(N)=C(/C#N)C(=O)COC(=O)c1cccc2ccccc12 4.13%
C/C(N)=C(/C#N)C(=O)COC(=O)c1cc2c(s1)CCC(C)C2 (stereo unspecified) 5.48%
[O-]/[N+](=C/c1ccco1)c1ccccc1 2.24%
COc1cccc(NC(=O)c2ccccc2C(F)(F)F)c1 1.62%
O=C(c1ccc(Cl)c(S(=O)(=O)N2CCOCC2)c1)N1CCOCC1 -0.1%
CCCCOC(=O)c1ccc(NC(=O)c2ccc(F)cc2F)cc1 3.03%
CCOC(=O)c1sc(NC(=O)Cc2ccc(F)cc2)nc1C 17.9%
NC(=O)CCN1CCN(Cc2nc(C(c3ccccc3)c3ccccc3)no2)CC1 -0.36%
O=S(=O)(Nc1nc2ccccc2s1)c1cnc(Cl)c(Br)c1 0.69%
O=c1[nH]c(C2CCCN(S(=O)(=O)c3ccccc3)C2)nc2c1nnn2Cc1cccc(Cl)c1 (stereo unspecified) 43%
Cc1ccc(Cn2nnc3c(=O)[nH]c(C4CCCN(S(=O)(=O)c5ccccc5)C4)nc32)cc1 (stereo unspecified) 13%
COC(=O)c1ccc(Cn2nnc3c(=O)[nH]c(C4CCCN(S(=O)(=O)c5ccccc5Cl)C4)nc32)cc1 (stereo unspecified) 2.61%
COC(=O)c1ccccc1S(=O)(=O)N1CCCC(c2nc3c(nnn3Cc3ccc(C)cc3)c(=O)[nH]2)C1 (stereo unspecified) 10.4%
O=c1[nH]c(C2CCCN(S(=O)(=O)c3ccccc3)C2)nc2c1nnn2Cc1ccccc1F (stereo unspecified) 3.4%
Cc1ccc(Cn2nnc3c(=O)[nH]c(C4CCCN(S(=O)(=O)c5ccccc5F)C4)nc32)cc1 (stereo unspecified) 4.65%
Cc1ccc(Cn2nnc3c(=O)[nH]c(C4CCCN(S(=O)(=O)c5ccc(F)cc5)C4)nc32)cc1 (stereo unspecified) 5.93%
O=c1[nH]c(C2CCCN(S(=O)(=O)c3ccccc3)C2)nc2c1nnn2Cc1ccc2c(c1)OCCO2 (stereo unspecified) 60.4%
CN1CCN(/C(=N\O)c2nonc2N)CC1 -0.46%
Cc1ccc(-c2[nH]c3cc(C(=O)NCCCn4ccnc4)ccc3c(=O)c2O)cc1 1.07%
O=C(CCN1C(=O)S/C(=C\C=C\c2ccccc2)C1=O)Nc1ccc(O)cc1 -1.82%
CCOC(=O)CC(NC(=O)C(CC)c1ccccc1)c1ccccc1Cl (stereo unspecified) 3.39%
COc1ccc(N2CCN(S(=O)(=O)c3ccc(OC)c(C(=O)N4CCOCC4)c3)CC2)cc1 0.25%
COc1ccccc1C(=O)C1CCCN(C(=O)c2ccccn2)C1 (stereo unspecified) 2.51%
Cc1ccc(CN(C)C(=O)COC(=O)CSc2ccc(C(N)=O)cc2[N+](=O)[O-])cc1 -0.57%
COC(=O)c1ccc(NC(=O)c2ccccc2-c2ccccc2C(=O)O)cc1 0.77%
CCCCCCC(=O)Nc1c2c(nc3ccccc13)N(C)CC2 0.9%
O=C(Nc1ccc(F)cc1F)N1CCCC(c2nc(-c3ccc(F)cc3)no2)C1 (stereo unspecified) 14.7%
O=C(Nc1cccc(Cl)c1)Nc1nnc(CC2=CCCCC2)s1 5.11%
CCOc1ccc(S(=O)(=O)N(C)CC(=O)NCc2ccccn2)cc1Cl 1.39%
COCCN1C(=O)C(CC(=O)Nc2ccc(C(C)=O)cc2)SC1=Nc1ccccc1 (stereo unspecified) 2.47%
COCCN1C(=O)C(CC(=O)Nc2ccc(C(=O)O)cc2)SC1=Nc1ccccc1 (stereo unspecified) 1.29%
COc1ccc(OCc2n[nH]c(=S)n2Cc2ccco2)cc1 2.67%
Cc1ccc(C2C3=C(CCCC3=O)N=C3c4ccccc4C(=O)C32)cc1 (stereo unspecified) 11.5%
O=C1CCCC2=C1C(c1ccc(Cl)cc1)C1C(=O)c3ccccc3C1=N2 (stereo unspecified) 58.3%
CCOc1nc(Nc2ccc(OC)cc2)nc(N2CCOCC2)n1 2.38%
COc1ccc(C(=O)/C=C/NCc2ccc(F)cc2)cc1OC 4.99%
Cc1ccc(C)c(S(=O)(=O)N2CCCOC2CNC(=O)C(=O)NCc2cccs2)c1 (stereo unspecified) 1.48%
CCN(CC)c1ccc(CN(C(=O)c2cccs2)C2CCS(=O)(=O)C2)cc1 (stereo unspecified) 1.38%
COc1cc2c(cc1NC(=O)Nc1ccc(C)cc1)oc1ccccc12 33%
COc1ccc(NC(=O)Nc2cc3oc4ccccc4c3cc2OC)cc1 9.45%
CCS(=O)(=O)Nc1ccc(C2=NN(S(=O)(=O)CC)C(c3cccs3)C2)cc1 (stereo unspecified) 2.5%
Cc1ccc(CS(=O)Cc2ccc(C(=O)NCC(C)c3ccccc3)o2)cc1 (stereo unspecified) 1.69%
COCCCNC(=O)CN(c1cc(Cl)ccc1OC)S(C)(=O)=O 0.7%
C=CCNC(=O)c1ccc(-c2nc(-c3ccc(Cl)cc3Cl)cs2)cc1 3.05%
O=C(O)c1ccc(-c2nc(-c3ccccc3Cl)cs2)cc1 15.1%
CCOc1ccc(C(C(=O)NC2CCCC2)N(CCOC)C(=O)CNC(=O)c2ccco2)cc1 (stereo unspecified) 0.14%
CCN(c1ccccc1)S(=O)(=O)c1ccc(OC)c(NC(=O)Cc2ccc(F)cc2)c1 13.4%
CS(=O)(=O)c1ccc(Cl)c(NC(=O)CSc2n[nH]c(N)n2)c1 -0.18%
CCC(C)NCC(=O)Nc1cc(S(=O)(=O)N(CC)c2ccccc2)ccc1Cl (stereo unspecified) 10.6%
CCN(c1ccccc1)S(=O)(=O)c1ccc(Cl)c(NC(=O)CSc2nncs2)c1 14.1%
CCN(c1ccccc1)S(=O)(=O)c1ccc(Cl)c(NC(=O)CSc2nnc(C)s2)c1 17.6%
CCN(c1ccccc1)S(=O)(=O)c1ccc(Cl)c(NC(=O)CSc2nncn2C)c1 4.02%
CCN(c1ccccc1)S(=O)(=O)c1ccc(OC)c(NC(=O)Cc2ccc(OC)c(OC)c2)c1 8.13%
Nc1nc(SCC(=O)Nc2cc(S(=O)(=O)N3CCOCC3)ccc2Cl)n[nH]1 0.46%
